PubChem BioAssay AID2417 (National Center for Advancing Translational Sciences (NCATS), 2010)
Out of some 140,000 compounds screened, about 4,300 (3.1%) were called active. Not shown: some 21% with an inconclusive outcome.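 Rule for the calls: active = readout at or below -70, meaning at least 70% loss of cells showing the perinucleolar compartment, a nuclear body marking cancer cells; inconclusive = readout between -30 and a set limit; inactive = the rest.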 The sample as a whole holds a higher share of actives than the screen did.

Test: High Content Assay for Compounds that inhibit the Assembly of the Perinucleolar Compartment;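 note: plate controls were DMSO wells for no effect and camptothecin positive control wells for full effect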
Settings: PC3M PTB-GFP, PNC prevalence imaging, 16 h; at 10 µM; stronger effect = lower value
In short: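 Compounds are pinned in duplicate onto adhered PC3M cells stably expressing GFP-tagged PTB and incubated 16 h at 37 C. Cells are then fixed, nuclei stained with Hoechst, and PNC-positive cells counted.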

Activity change (PNC), negative = inhibition, inactive:
Cc1ccc(OCCOCCOc2ccc(Br)cc2/C=N\NC(=O)c2ccncc2)cc1 -9.62%
COCCCNCCOCCOc1ccc(Cl)cc1Br 40.2%
COCCOC(=O)c1c(C)oc2cc(Br)c(OCC(N)=O)cc12 -7.11%
Cc1cccc(N=C2NN=C(c3c[nH]c4ccccc34)CS2)c1 57.4%
CCOC(=O)c1sc(NC(=O)c2cc(S(=O)(=O)N3CCOCC3)ccc2C)nc1C -23.4%
COc1ccc(C2COC(=O)C2=N)c(NC(=O)c2ccccc2)c1 (configuration not stated) -25.6%
Cc1cc(Cl)ccc1NC(=S)NCCCN1CCCC1=O 13%
COc1ccc(N2C(=O)C(O)C2c2ccc(C)cc2)cc1 (configuration not stated) -29.1%
CCOc1ccccc1Nc1nnc(SCC(=O)Nc2cc(C)on2)s1 1.96%
COC(=O)c1cn(-c2ccccc2)nc1-c1cccnc1 -22.9%
COC1=CCC2([N+](=O)[O-])CN(CC(=O)O)CC1([N+](=O)[O-])C2 (configuration not stated) 6.59%
Cc1cc(N2CCOCC2)nc(-c2ccc(Br)cc2)n1 -19.2%
CC(NC(=O)CCC(=O)N1CCN(S(=O)(=O)c2ccc(Cl)cc2)CC1)c1ccccc1 (configuration not stated) -12.6%
CCOc1ccc2[nH]c(=O)c(CN(Cc3nnnn3Cc3ccccc3)CC3CCCO3)cc2c1 (configuration not stated) -2.29%
COc1ccc(Br)cc1C(=O)Nc1cccc(C)c1C -16.5%
O=C(CC(=O)N/N=C\c1cccc(Cl)c1Cl)NCc1ccccc1 44.3%
COc1ccc(OCCCON2C(=O)c3ccccc3C2=O)cc1 0.67%
COC(=O)c1sccc1NC(=O)c1cc(OC)c(OC)c(OC)c1 81.2%
O=C(COC(=O)c1cc([N+](=O)[O-])ccc1NCc1ccccc1)NC1CCCCC1 50.7%
COc1ccc(NC(=O)Nc2ccc3nsnc3c2)cc1 -27.5%
N#CCCN1CCN(S(=O)(=O)c2ccc(S(=O)(=O)N3CCCC3)cc2)CC1 -15%
c1ccc2cc(OCCN3CCCC3)ccc2c1 -15.5%
O=C(COc1ccc(Cl)cc1)NCCSc1ccccc1 8.59%
COCCCn1c2nc3ccccc3nc2c2c(=O)n(Cc3ccc(Cl)cc3)c(C)nc21 39.8%
COc1ccc(CNC(=O)CN(Cc2ccc(Cl)cc2)S(C)(=O)=O)cc1 48.3%
COc1ccc(S(=O)(=O)N2CCCCC2)cc1Br -11%
COc1ccc(OC)c(NC(=O)Cn2c(=O)oc3ccccc32)c1 0.891%
Cc1cc(Cl)c(S(=O)(=O)NCC2CCCO2)cc1OCC(N)=O (configuration not stated) 9.99%
Cc1cc(C(=O)OCC(=O)Nc2nnc(C(C)C)s2)c2ccccc2n1 3.82%
CC(=O)NCCC(=O)Nc1nc(C)c(Cc2ccc3c(c2)OCO3)s1 32.2%
Cc1ccc2[nH]c(=O)c(CC=C(Cl)Cl)c(C)c2c1 8.75%
CCOC(=O)NC(=O)C(=CNc1cccc(OC)c1)C(=O)NC(=O)OCC 45.4%
CCN(CC)c1ccc(S(=O)(=O)N2CCOCC2)cc1NC(=O)CSc1cccc[n+]1[O-] 11.8%
CCOc1ccc(C(=O)Nc2nccs2)cc1[N+](=O)[O-] 8%
CC(C)C(C)NC(=O)COc1ncnc2ccccc12 (configuration not stated) 23%
COCCNC(=O)c1ccccc1NS(=O)(=O)c1ccc(C)c([N+](=O)[O-])c1 33%
Cc1noc(COc2ccccc2OCC(O)CNC(C)(C)C)n1 (configuration not stated) -3.16%
COc1cc2c(cc1OC)C(=O)NCC(C)(C)O2 47.7%
COc1ccccc1OCc1ccc(C(=O)N2CCN(C)CC2)o1 -19.3%
CC1Cc2ccccc2N1C(=O)CSc1nnc(-c2ccc(S(=O)(=O)N3CCCC3)cc2)n1C (configuration not stated) -4.26%
C/C(Cc1ccccc1)=N\NC(=O)CNC(=O)c1cccc(Br)c1 19.9%
Cc1ccc(SCCC(=O)OCC(=O)Nc2ncc(Cl)cc2Cl)cc1 -2.97%
O=C(COC(=O)c1cc(-c2cccs2)nn1-c1ccccc1)Nc1cc([N+](=O)[O-])ccc1Cl 21.6%
Cc1ccc(-n2[nH]c(C)c(/C=N/NC(=O)c3cccc([N+](=O)[O-])c3)c2=O)cc1C 3.84%
O=S(=O)(NCCSc1ccccn1)c1ccc(Cl)cc1 47.1%
COc1ccc(C2=NOC(COC(=O)c3ccc4ccccc4n3)C2)cc1 (configuration not stated) -3.15%
O=C(Nc1ccn(Cc2ccccc2)n1)c1n[nH]c([N+](=O)[O-])c1Cl 5.38%
Nc1ccc(C(=O)OCC(=O)NC2CCCc3ccccc32)cc1[N+](=O)[O-] (configuration not stated) -26.5%
CONc1nc2nonc2nc1NOC 47%
COC(=O)c1ccccc1NS(=O)(=O)c1ccc2[nH]c(=O)[nH]c2c1 -18.2%
O=C(CCCN1C(=O)c2cccc3cccc(c23)C1=O)N1CCN(Cc2ccc3c(c2)OCO3)CC1 -24.4%
CCC(=O)NCCc1nc2ccccc2n1CC 14%
CCn1c(Cc2ccccc2)nnc1SCC(=O)Nc1ccccc1 -27.9%
c1ccc2[nH]c(NCCN3CCOCC3)nc2c1 -1.68%
CC(C)CCN1C(=O)c2ccc(C(=O)Nc3cccc(S(N)(=O)=O)c3)cc2C1=O -6.14%
COc1cc(NC(=S)NNC(=O)CC(C)C)c(OC)cc1Cl 20.5%
Cc1ccc(-c2csc(NNC(=O)c3ccccc3)n2)cc1 -13.8%
COc1ccc(C(=O)Nc2ccc(S(=O)(=O)Nc3onc(C)c3C)cc2)cc1OC 85.8%
C/C(=N\NC(=O)c1ccc(CSc2nc(C)cc(C)n2)cc1)C1CCCCC1 28.4%
CCCSc1nc2[nH]ncc2c(=O)[nH]1 26.1%
CSc1ccc(/C=C/C(=O)NC23CC4CC(CC(C4)C2)C3)cc1 11.8%
COc1cc(OC)cc(C(=O)NCC(=O)OCc2csc(-c3ccccc3)n2)c1 0.666%
COc1cc(/C=C(/NC(=O)c2ccc(Cl)cc2Cl)C(=O)O)cc(OC)c1OC -21.4%
CNC(=S)N/N=C/c1ccc(OCc2ccccc2)c(Br)c1 23.4%
Cc1ccccc1NC(=O)c1ccc(COc2ccc3c(C)cc(=O)oc3c2)cc1 90.9%
CCOC(=O)CC(NC(=O)C1c2ccccc2Oc2ccccc21)c1ccc(C)cc1 (configuration not stated) -19.2%
COc1ccc(NC(=S)NC2CCS(=O)(=O)C2)cc1 (configuration not stated) 36.6%
CCCOc1ccc(NC(=O)C2OC3OC(C)(C)OC3C3OC(C)(C)OC23)cc1 (configuration not stated) 10.2%
Cc1ccc2nsnc2c1NC(=O)c1ccccc1[N+](=O)[O-] -1.05%
O=C(CCc1ccc(S(=O)(=O)N2CCOCC2)cc1)NN=C1CCCCCCC1 -25.6%
CCC(CC)NC(=O)/C=C/c1cccc([N+](=O)[O-])c1 -18.8%
COc1ccc(N2C(=O)CC(N3CCC(C(N)=O)CC3)C2=O)cc1 (configuration not stated) 19.9%
CCOC(=O)C1=C(C)NC(=O)NC1c1ccccc1 (configuration not stated) 2.37%
CC(=O)Nc1cccc(NC(=O)c2c(-c3ccccc3)noc2C)c1 19.7%
CCOC(=O)C1=C(CSc2nnnn2C)N(C)C(=O)NC1c1ccccc1 (configuration not stated) 19.9%
COCCOC(=O)C1=C(C)NC(=O)CC1c1cc2c(cc1Br)OCO2 (configuration not stated) 63.3%
COc1ccc(C/C(C)=N/NC(=O)c2ccncc2)cc1 36.6%

Activity change (PNC), negative = inhibition, active:
c1ccc2cc3c(NCCN4CCOCC4)ccnc3cc2c1 -103%
Cc1[nH]c2ccccc2c1C(=O)COC(=O)c1c(-c2ccccc2)noc1C -121%
CCOc1cccc(-n2nnnc2-c2ccc(OC)cc2)c1 -83.5%
COc1cc(C(=O)Nc2oc(-c3ccccc3)c(-c3ccccc3)c2C#N)cc(OC)c1OC -87.4%
O=C(N/N=C/c1ccc(O)cc1)/C(=C/c1ccc([N+](=O)[O-])cc1)NC(=O)c1ccccc1 -101%
C/C(CC(=O)Nc1ccc(Cl)cc1)=N\NC(=O)C(=O)NCCO -81.9%
O=C(NCCCn1ccnc1)Nc1ccc(Cl)cc1Cl -114%
Cc1ccc(CCC(=O)Nc2ncc(Cc3cc(Cl)ccc3Cl)s2)o1 -88.9%
COCCOC(=O)C1=C(C)N=c2s/c(=C\c3cccs3)c(=O)n2C1c1cccs1 (configuration not stated) -82.9%
Cc1cc(OCCN2CCCC2)ccc1C(C)C -100%
O=C(NC1CCN(C(=S)NCc2ccco2)CC1)c1ccc(F)cc1 -100%
CNc1nc(SC)nc(N(C#N)CC(=O)OC)n1 -100%
COc1ccc(CC(=O)Nc2c3c(nn2-c2cccc(Cl)c2)CS(=O)C3)cc1 (configuration not stated) -119%
CC1CCN(c2ccc(C(=O)Nc3nnc(C4CC4)s3)cc2[N+](=O)[O-])CC1 -87.1%
COCCCN(C(=S)Nc1c(C)cc(C)cc1C)C(C)c1ccncc1 (configuration not stated) -82.2%
Cc1cc(C(=O)COC(=O)c2cccs2)c(C)n1-c1c(C)n(C)n(-c2ccccc2)c1=O -127%
C=C(C)C1CC=C(C)/C(=N\NC(=O)CNc2ccccc2OC)C1 (configuration not stated) -81.8%
CCOc1ccc(C(=O)Nc2cc(OC)ccc2OC)cc1 -127%
COc1ccccc1NC1=NC(c2ccc(Cl)cc2)N=C(N)N1 (configuration not stated) -92.7%
CCOC(=O)c1nn(-c2ccccc2F)c2nc(Nc3ccccc3)cc(=O)n12 -91%
